According to PubChem BioAssay AID1159580 (chemical genetic matrix, 2015):
In all, about 5,500 compounds went through this assay and about 2,000 (36%) were called active. Roughly 18% stayed inconclusive and do not appear here. Rule as the data show it: active = normalized growth mostly below about 0.91 (no sharp cut-off); inconclusive = no clear call, values can overlap the other calls; inactive = mostly above about 0.92. The list shows a part of the results.

Experiment: chemical genetic growth profiling, strain panel (AID 1159580);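 also: tested at 20 µM; growth read once vehicle control cultures reached saturation at 30 °C; 1 = growth at the plate median or of vehicle wells; lower values mean less growth of the strain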
Conditions: growth OD

Measured: normalized growth

COc1cc(C(=O)N2CCOCC2)cc(OC)c1OC
active: S. cerevisiae deletion strains, locus YKL085W, strain MDH1 (second series), stronger effect = lower value 0.353 | S. cerevisiae deletion strains, locus YKL085W, strain MDH1, stronger effect = lower value 0.353 | S. cerevisiae deletion strains, locus YKR001C, strain vps1, stronger effect = lower value 0.127 | S. cerevisiae deletion strains, locus YLR102C, strain apc9, stronger effect = lower value 0.102 | S. cerevisiae deletion strains, locus YLR268W, strain sec22, stronger effect = lower value 0.0891 | S. cerevisiae deletion strains, locus YLR371W, strain rom2, stronger effect = lower value 0.0857 | S. cerevisiae deletion strains, locus YLR418C, strain cdc73, stronger effect = lower value 0.102 | S. cerevisiae deletion strains, locus YML032C, strain rad52, stronger effect = lower value 0.845 | S. cerevisiae deletion strains, locus YML124C, strain tub3, stronger effect = lower value 0.158 | S. cerevisiae deletion strains, locus YMR078C, strain ctf18, stronger effect = lower value 0.205 | S. cerevisiae deletion strains, locus YMR223W, strain ubp8, stronger effect = lower value 0.0851 | S. cerevisiae deletion strains, locus YNL250W, strain rad50, stronger effect = lower value 0.531 | S. cerevisiae deletion strains, locus YNL271C, strain bni1, stronger effect = lower value 0.214 | S. cerevisiae deletion strains, locus YNL298W, strain CLA4, stronger effect = lower value 0.456 | S. cerevisiae deletion strains, locus YNL307C, strain MCK1, stronger effect = lower value 0.0679 | S. cerevisiae deletion strains, locus YOL147C, strain pex11, stronger effect = lower value 0.829 | S. cerevisiae deletion strains, locus YOR136W, strain idh2, stronger effect = lower value 0.0963 | S. cerevisiae deletion strains, locus YOR184W, strain ser1, stronger effect = lower value 0.0727 | S. cerevisiae deletion strains, locus YOR316C, strain cot1, stronger effect = lower value 0.0956 | S. cerevisiae deletion strains, locus YPR119W, strain clb2, stronger effect = lower value 0.143 | S. cerevisiae deletion strains, locus YPR163C, strain tif3, stronger effect = lower value 0.0748 | S. cerevisiae deletion strains, locus YPR167C, strain met16, stronger effect = lower value 0.0923 | S. cerevisiae deletion strains, strain wtn01, stronger effect = lower value 0.0623
inactive: S. cerevisiae deletion strains, locus YJR075W, strain HOC1, stronger effect = lower value 1 | S. cerevisiae deletion strains, locus YKL009W, strain mrt4, stronger effect = lower value 0.926 | S. cerevisiae deletion strains, locus YKL068W, stronger effect = lower value 0.988 | S. cerevisiae deletion strains, locus YKL160W, strain elf1, stronger effect = lower value 1 | S. cerevisiae deletion strains, locus YKL190W, strain CNB1, stronger effect = lower value 1.01 | S. cerevisiae deletion strains, locus YKR026C, strain gcn3, stronger effect = lower value 0.975 | S. cerevisiae deletion strains, locus YKR091W, strain srl3, stronger effect = lower value 0.977 | S. cerevisiae deletion strains, locus YLL001W, strain dnm1, stronger effect = lower value 0.987 | S. cerevisiae deletion strains, locus YLL026W, stronger effect = lower value 0.984 | S. cerevisiae deletion strains, locus YLL041C, strain sdh2, stronger effect = lower value 0.981 | S. cerevisiae deletion strains, locus YLR027C, strain aat2, stronger effect = lower value 1.01 | S. cerevisiae deletion strains, locus YLR039C, strain RIC1, stronger effect = lower value 1.04 | S. cerevisiae deletion strains, locus YLR058C, strain SHM2, stronger effect = lower value 1.01 | S. cerevisiae deletion strains, locus YLR113W, strain HOG1, stronger effect = lower value 0.999 | S. cerevisiae deletion strains, locus YLR221C, strain rsa3, stronger effect = lower value 0.968 | S. cerevisiae deletion strains, locus YLR258W, strain gsy2, stronger effect = lower value 1.01 | S. cerevisiae deletion strains, locus YLR262C, strain YPT6 (second series), stronger effect = lower value 1.02 | S. cerevisiae deletion strains, locus YLR262C, strain YPT6, stronger effect = lower value 1.06 | S. cerevisiae deletion strains, locus YLR320W, strain mms22, stronger effect = lower value 0.982 | S. cerevisiae deletion strains, locus YLR330W, strain CHS5, stronger effect = lower value 1 | S. cerevisiae deletion strains, locus YLR342W, strain FKS1 (second series), stronger effect = lower value 1.06 | S. cerevisiae deletion strains, locus YLR342W, strain FKS1, stronger effect = lower value 0.967 | S. cerevisiae deletion strains, locus YLR357W, strain rsc2, stronger effect = lower value 0.998 | S. cerevisiae deletion strains, locus YLR370C, strain arc18, stronger effect = lower value 1 | S. cerevisiae deletion strains, locus YLR384C, strain iki3, stronger effect = lower value 0.984 | S. cerevisiae deletion strains, locus YML016C, strain PPZ1, stronger effect = lower value 1.01 | S. cerevisiae deletion strains, locus YML120C, strain ndi1, stronger effect = lower value 0.985 | S. cerevisiae deletion strains, locus YMR058W, strain fet3, stronger effect = lower value 0.987 | S. cerevisiae deletion strains, locus YMR125W, strain sto1, stronger effect = lower value 0.993 | S. cerevisiae deletion strains, locus YMR129W, stronger effect = lower value 0.982 | S. cerevisiae deletion strains, locus YMR205C, strain PFK2, stronger effect = lower value 0.982 | S. cerevisiae deletion strains, locus YMR231W, strain pep5, stronger effect = lower value 0.975 | S. cerevisiae deletion strains, locus YMR263W, strain SAP30, stronger effect = lower value 1 | S. cerevisiae deletion strains, locus YMR307W, strain GAS1, stronger effect = lower value 1.06 | S. cerevisiae deletion strains, locus YNL067W, strain RPL9B, stronger effect = lower value 1 | S. cerevisiae deletion strains, locus YNL071W, strain lat1, stronger effect = lower value 0.987 | S. cerevisiae deletion strains, locus YNL128W, strain TEP1, stronger effect = lower value 1 | S. cerevisiae deletion strains, locus YNL153C, strain GIM3, stronger effect = lower value 0.997 | S. cerevisiae deletion strains, locus YNL183C, strain NPR1, stronger effect = lower value 0.967 | S. cerevisiae deletion strains, locus YNL209W, strain ssb2, stronger effect = lower value 0.981 | S. cerevisiae deletion strains, locus YNL233W, strain BNI4, stronger effect = lower value 0.992 | S. cerevisiae deletion strains, locus YNL248C, strain rpa49, stronger effect = lower value 0.991 | S. cerevisiae deletion strains, locus YNL322C, strain KRE1 (second series), stronger effect = lower value 0.975 | S. cerevisiae deletion strains, locus YNL322C, strain KRE1, stronger effect = lower value 1.01 | S. cerevisiae deletion strains, locus YNR049C, strain mso1, stronger effect = lower value 0.971 | S. cerevisiae deletion strains, locus YNR052C, strain pop2, stronger effect = lower value 1.04 | S. cerevisiae deletion strains, locus YOL006C, strain TOP1, stronger effect = lower value 1.05 | S. cerevisiae deletion strains, locus YOR001W, strain rrp6, stronger effect = lower value 0.967 | S. cerevisiae deletion strains, locus YOR061W, strain CKA2, stronger effect = lower value 1.01 | S. cerevisiae deletion strains, locus YOR069W, strain VPS5, stronger effect = lower value 1.01 | S. cerevisiae deletion strains, locus YOR070C, strain gyp1, stronger effect = lower value 0.982 | S. cerevisiae deletion strains, locus YOR080W, strain dia2, stronger effect = lower value 0.979 | S. cerevisiae deletion strains, locus YOR083W, strain WHI5, stronger effect = lower value 1.01 | S. cerevisiae deletion strains, locus YOR106W, strain vam3, stronger effect = lower value 1.01 | S. cerevisiae deletion strains, locus YOR144C, strain elg1, stronger effect = lower value 1.01 | S. cerevisiae deletion strains, locus YOR231W, strain MKK1, stronger effect = lower value 1.01 | S. cerevisiae deletion strains, locus YOR265W, strain rbl2, stronger effect = lower value 1 | S. cerevisiae deletion strains, locus YOR270C, strain vph1, stronger effect = lower value 0.978 | S. cerevisiae deletion strains, locus YOR290C, strain snf2, stronger effect = lower value 1.01 | S. cerevisiae deletion strains, locus YPL051W, strain arl3, stronger effect = lower value 0.993 | S. cerevisiae deletion strains, locus YPL055C, strain LGE1, stronger effect = lower value 1 | S. cerevisiae deletion strains, locus YPL078C, strain atp4, stronger effect = lower value 0.982 | S. cerevisiae deletion strains, locus YPL106C, strain sse1, stronger effect = lower value 0.998 | S. cerevisiae deletion strains, locus YPL240C, strain hsp82, stronger effect = lower value 1 | S. cerevisiae deletion strains, locus YPL241C, strain CIN2, stronger effect = lower value 1.01 | S. cerevisiae deletion strains, locus YPL256C, strain CLN2, stronger effect = lower value 1.07 | S. cerevisiae deletion strains, locus YPR141C, strain kar3, stronger effect = lower value 1.03 | S. cerevisiae strains, strain wild type, stronger effect = lower value 1.01
